# Experimental data as given in PubChem BioAssay (Tox21).
# Records with an inconclusive call do not appear. Values without a mark were called inactive. Active and inactive are the calls of the source. Calls come from the whole dose curve; as a rule, active = well fitted cell-killing curve with a large enough effect in the repeat runs; inconclusive = weak or mixed curves; inactive = no such curve, though single readings can be large or run the other way.
# Test: qHTS assay to identify small molecule antagonists of the peroxisome proliferator-activated receptor delta (PPARd) signaling pathway - cell viability counter screen (AID 743213); note: nearly all actives have a fitted effect of over 50% in size
# Details: PPARd-bla HEK293H viability, CellTiter-Glo luminescence, 17 h; series mostly up to 62 µM; viability change, negative = cytotoxic: at the top concentration
# In short: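 HEK293H cells with the PPARd UAS-bla reporter, co-treated 17 h at 37 C with compounds and L165041 (300 nM final), were lysed with CellTiter-Glo. Luminescence indicated viable cell content.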
# % is set by controls: 0 for no effect and ±100 for the full control effect; potency is the fitted concentration of half-maximal effect.
SMILES,Potency,"viability change, negative = cytotoxic [%]"
CN(C[C@@H](CC[N+]12CCC(C3CCCCC3)(CC1)CC2)c1ccc(Cl)c(Cl)c1)C(=O)c1cc(C(F)(F)F)cc(C(F)(F)F)c1,24.5 µM (active),
CC(Cc1ccc(O)c(O)c1)C(C)Cc1ccc(O)c(O)c1 (stereo not drawn),,-17
CC1=C(/C=C/C(C)=C/C=C/C(C)=C\C(=O)O)C(C)(C)CCC1,,-21.3
Cc1cc(Br)ccc1NC(=O)CCl,24.5 µM (active),
CCCCCN=C(N)N/N=C/c1c[nH]c2ccc(OC)cc12,33.5 µM (active),
O=C1OC(=O)c2cc(-c3ccc4c(c3)C(=O)OC4=O)ccc21,54.9 µM (active),
CN1CC[C@H](c2c(O)cc(O)c3c(=O)cc(-c4ccccc4Cl)oc23)[C@H](O)C1,,-12.2
O=C(CCN1CCC(c2ccccc2)C1)c1ccc2c(c1)OCCO2 (stereo not drawn),,-21.4
CCOc1ccc([N+](=O)[O-])cc1,44.3 µM (active),
CN(C)CCOc1ccc(/C(=C(/CCCl)c2ccccc2)c2ccccc2)cc1,10.3 µM (active),
NCc1cccc(C2CCN(C(=O)c3ccc(C#Cc4ccccc4F)o3)CC2)c1,49 µM (active),
Cc1cc(F)ccc1-c1cc(N2CC[C@@H](O)[C@H]2CO)ncc1N(C)C(=O)C(C)(C)c1cc(C(F)(F)F)cc(C(F)(F)F)c1,13.6 µM (active),
CN1CCN(CCCN2c3ccccc3Sc3ccc(C(F)(F)F)cc32)CC1,26.6 µM (active),
